Measurements taken from PubChem BioAssay (Tox21).
Where “and” joins values, the source holds several entries; their conditions need not be identical. Equal values may be shown once. Values without a mark were called inactive. Results filed as inconclusive are left out. Where a call stands in place of a potency, no number is given. Calls of active or inactive are those of the source. Unless noted, calls come from the whole dose curve; as a rule, active = well fitted curve in the direction sought with a large enough effect in the repeat runs; inconclusive = weak or mixed curves; inactive = no such curve, though single readings can be large; an effect the other way counts as inactive or inconclusive.

Columns and labels:
[1] = qHTS assay for small molecules that induce genotoxicity in human embryonic kidney cells expressing luciferase-tagged ATAD5 (AID 651632); note: nearly all actives have a fitted effect of over 15% in size
How it was run: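 Increased luciferase signal from ATAD5-tagged reporter cells indicates DNA-damage-driven ATAD5 induction. HEK293T cells are treated for 16 hr at 37C before detection with Amplite.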

[2] = qHTS assay for small molecule agonists of the p53 signaling pathway - cell viability (AID 651633; calls by dose curve;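 note: p53RE-bla HCT reporter cells with a stable beta-lactamase p53 reporter; series mostly up to about 83 µM; nearly all actives have a fitted effect of over 30% in size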)
How it was run: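 Viability counter-read: CellTiter-Glo luminescence (30 min, room temperature) in the same p53RE-bla plates. These plates had been exposed to compounds for 16 h at 37 C.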

[3] = qHTS assay for small molecules that induce genotoxicity in human embryonic kidney cells expressing luciferase-tagged ATAD5 - cell viability (AID 651634; calls by dose curve; note: nearly all actives have a fitted effect of over 25% in size)
How it was run: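 Cytotoxicity counterscreen in HEK293T cells bearing an ATAD5-luciferase reporter: live-cell protease activity measured by CellTiter-Fluor fluorescence after 15.5 hr compound exposure.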

[4] = qHTS assay for small molecule disruptors of the mitochondrial membrane potential - cell viability (AID 720634; calls by dose curve; note: nearly all actives have a fitted effect of over 20% in size; note: potency is the fitted concentration of half-maximal effect)
How it was run: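 After overnight attachment at 37 C, HepG2 cells received compound or DMSO vehicle for 1 hr. Viability is then taken from ATP-driven luminescence following a 30 min room-temperature CellTiter-Glo step.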

[5] = qHTS assay for small molecule disruptors of the mitochondrial membrane potential (AID 720635); note: potency is the fitted concentration of half-maximal effect
How it was run: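 Mitochondrial membrane potential tracked with Mito-MPS dye, red aggregates (ex 540/em 590 nm) against green monomers (ex 490/em 535 nm). Compound treatment 1 hr at 37C, dye 30 min in HepG2.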

[6] = qHTS assay to test for compound auto fluorescence at 590 nm (red) in HepG2 cells (AID 720674)
How it was run: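 1 hr compound incubation on HepG2 cells, 37 C, 5% CO2; plate read ex 540 nm / em 590 nm; intensities reported as Rose Bengal sodium equivalents.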

[7] = qHTS assay to test for compound auto fluorescence at 535 nm (green) in HepG2 cells (AID 720675)
[8] = qHTS assay to test for compound auto fluorescence at 590 nm (red) in HEK293 cells (AID 720679)
How it was run: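 We plated HEK293 cells in 10% dialyzed FBS medium, let them adhere for 4-5 hr, then added 23 nL compound. Overnight at 37C and 5% CO2 preceded fluorescence measurement at 540/590nm.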

[9] = qHTS assay for small molecule agonists of the p53 signaling pathway (AID 651631; calls by dose curve; note: nearly all actives have a fitted effect of over 15% in size; note: potency is the fitted concentration of half-maximal effect)
How it was run: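 p53RE-bla HCT-116 cells; compounds 16 h, 37 °C; LiveBLAzer B/G FRET substrate 2 h RT; fluorescence intensity read-out, qHTS format.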

[10] = qHTS assay to test for compound auto fluorescence at 460 nm (blue) in HEK293 cells (AID 720678)
How it was run: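 Triamterene serves as the blue fluorophore standard. Compound signal at 405/460 nm is read in HEK293 wells (2,000 cells, 10% dialyzed FBS) after overnight treatment at 37C.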

| Structure (SMILES) | outcome [1] | Potency [2] | Potency [3] | Potency [4] | Potency [5] | outcome [6] | outcome [7] | outcome [8] | Potency [9] | outcome [10] | activity, negative = cytotoxicity [3] |
| --- | --- | --- | --- | --- | --- | --- | --- | --- | --- | --- | --- |
| Cc1occc(=O)c1O | inactive | inactive | inactive | inactive | inactive | inactive | inactive | inactive | – | – | – |
| OCc1cccnc1 | inactive | – | inactive | inactive | – | inactive | inactive | inactive | – | – | – |
| NNc1nncc2ccccc12 | – | inactive | – | inactive | – | inactive | inactive | inactive | inactive | inactive | – |
| Cc1ccc2oc(=O)ccc2c1 | inactive | inactive | inactive | inactive | inactive | inactive | inactive | inactive | – | inactive | – |
| O=[N+]([O-])c1ccc(/C=C/c2ccc([N+](=O)[O-])cc2S(=O)(=O)O)c(S(=O)(=O)O)c1 | inactive | inactive | inactive | inactive | inactive | inactive | inactive | inactive | – | inactive | – |
| CC(c1cc2ccccc2s1)N(O)C(N)=O (centres undefined) | inactive | – | inactive | 27.3 µM (active) | inactive | inactive | inactive | inactive | – | inactive | – |
| CC(=O)CC(=O)Nc1ccccc1 | inactive | inactive | inactive | inactive | inactive | inactive | inactive | inactive | – | inactive | – |
| COc1ccc2cc([C@H](C)C(=O)O)ccc2c1 | – | inactive | inactive | inactive | inactive | inactive | inactive | inactive | – | inactive | – |
| CCCCCC1=CCCC1=O | inactive | inactive | inactive | inactive | inactive | inactive | inactive | inactive | – | – | – |
| COS(C)(=O)=O | inactive | inactive | inactive | inactive | inactive | inactive | inactive | inactive | – | – | – |
| CCCCCCCCCCCCOCCO | inactive | inactive | inactive | inactive | – | inactive | inactive | inactive | – | – | – |
| CCCSc1ccc2nc(NC(=O)OC)[nH]c2c1 | – | inactive | – | inactive | 4.52 µM (active) and 12.2 µM (active) | inactive | inactive | inactive | 320 nM (active) and 306 nM (active) | – | – |
| O=C(O)c1ccccc1C(c1ccc(O)cc1)c1ccc(O)cc1 | inactive | inactive | inactive | inactive | – | inactive | inactive | inactive | – | inactive | – |
| COc1ccc(NC(C)=O)cc1N | inactive | inactive | inactive | inactive | inactive | inactive | inactive | inactive | – | – | – |
| CC1CCC(C(C)C)C(O)C1 (centres undefined) | inactive | inactive | inactive | inactive | inactive | inactive | inactive | inactive | – | inactive | – |
| O=C(O)CCCCCCCCCCC(=O)O | inactive | inactive | inactive | inactive | inactive | inactive | inactive | inactive | – | inactive | – |

| Structure (SMILES) | outcome [1] | Potency [2] | Potency [3] | Potency [4] | Potency [5] | outcome [6] | outcome [7] | outcome [8] | Potency [9] | outcome [10] | activity, negative = cytotoxicity [3] |
| --- | --- | --- | --- | --- | --- | --- | --- | --- | --- | --- | --- |
| O=C(O)CCCC[C@@H]1SC[C@@H]2NC(=O)N[C@@H]21 | inactive | inactive | inactive | inactive | inactive | inactive | inactive | inactive | – | inactive | – |
| CCc1ccc(CCOc2ccc(CC3SC(=O)NC3=O)cc2)nc1 (centres undefined) | inactive | inactive | inactive | inactive | – | inactive | inactive | inactive | – | – | – |
| OCC(CO)(CBr)CBr | inactive | inactive | inactive | inactive | inactive | inactive | inactive | inactive | – | inactive | – |
| CC1=CC(=O)NS(=O)(=O)O1 | – | inactive | inactive | inactive | inactive | inactive | inactive | inactive | – | inactive | – |
| O=C(O)[C@H](O)[C@@H](O)[C@H](O)[C@H](O)CO | inactive | – | inactive | inactive | inactive | inactive | inactive | inactive | – | – | – |
| CCN(CC)CCCC(C)Nc1ccnc2cc(Cl)ccc12 (centres undefined) | inactive | – | – | – | – | inactive | inactive | inactive | – | inactive | -6.84% [at 8.08 µM] |
| O=C(Oc1ccccc1)c1ccccc1 | inactive | inactive | inactive | inactive | inactive | inactive | inactive | inactive | – | – | – |
| C#C[C@]1(O)CC[C@H]2[C@@H]3CCC4=CC(=O)CC[C@@H]4[C@H]3CC[C@@]21C | inactive | – | inactive | inactive | inactive | inactive | inactive | inactive | – | – | – |
| COCCCOc1ccnc(CS(=O)c2nc3ccccc3[nH]2)c1C (centres undefined) | – | inactive | – | inactive | – | inactive | inactive | inactive | inactive | inactive | – |
| CCCCCOC(C)=O | inactive | inactive | inactive | inactive | inactive | inactive | inactive | inactive | – | inactive | – |
| CCN(CC)c1ccc(C(=O)c2ccccc2C(=O)O)c(O)c1 | inactive | inactive | inactive | inactive | – | inactive | inactive | inactive | – | inactive | – |
| CCCCCCCCC/C=C/CC1CC(=O)OC1=O (centres undefined) | – | inactive | inactive | inactive | – | inactive | inactive | inactive | – | inactive | – |
| CCCCC(CC)COC(=O)C(C#N)=C(c1ccccc1)c1ccccc1 (centres undefined) | inactive | inactive | inactive | 15.4 µM (active) | 27.3 µM (active) | inactive | inactive | inactive | – | – | – |
| CC(=O)Nc1ccccc1 | inactive | inactive | inactive | inactive | – | inactive | inactive | inactive | – | inactive | – |
| C=C(C)C(=O)Nc1ccc(Cl)c(Cl)c1 | inactive | inactive | inactive | – | 19.5 µM (active) and 30.5 µM (active) | inactive | inactive | inactive | – | inactive | – |
